Compounds with a hit are over-represented: about 4.3% of the library has one in this group of screens.
CHOP inh: CHOP inhibition in unfolded protein response. CHO-K1 CHOP-promoter luciferase, tunicamycin-induced, 15-18 h. inhibition, % at 10 µM. 220,000 compounds, 3.8% hits;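 active = compounds that reduced the stress-induced luciferase reporter signal by more than about 70% of percent inhibition, limit read from the data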
CF NFkB block: inhibitors of cystic fibrosis induced NF-kB; inhibition, % at 5 µM; 360,000 compounds, 0.86% hits; KKLEB NF-kB-GFP reporter, PAF-induced, GFP fluorescence overnight; AID 588850;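 active = at least 50% inhibition at 5 µM, scaled per plate between neutral and stimulator controls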;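 also: PAF is a Pseudomonas aeruginosa culture filtrate used as stimulus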
MITF TRPM1 inh: inhibitors of MITF-driven TRPM1 promoter in melanoma cells; AID 488899; inhibition, % at 12.5 µM; SK-MEL-5 TRPM1 promoter luciferase, 24 h; 330,000 compounds, 0.83% hits;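 active = mean inhibition across replicates of 60% or more, whatever share of single replicates reaches that level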
KKLEB cytotox: counter-screen for CF NF-kB inhibitors: cytotoxicity; KKLEB CF airway cells viability, ATPlite luminescence, overnight; stronger effect = lower value; cells stimulated with P. aeruginosa culture filtrate; activity change (cytotoxicity), % at 5 µM; 360,000 compounds, 0.36% hits; AID 602141;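 active = corrected activity change at or below -50% at 5 µM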
HIF-2a inh: HIF-2a inhibition; AID 624352; 786-0 RCC cells HIF-2a reporter, luciferase luminescence, overnight; 360,000 compounds, 0.72% hits; inhibition, % at 18.8 µM;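 active = inhibition of the luminescence signal of 40% or more relative to plate controls, in a single-dose primary screen at 18.75 µM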
Peg3 prom inh: inhibitors of Peg3 promoter; HeLa PEG-Prom luciferase reporter, luminescence, overnight; inhibition, % at 20 µM; 360,000 compounds, 1.7% hits; AID 588405;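 active = inhibition of at least 50% at 20 µM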
CHOP confirm: confirmation of CHOP induction inhibitors | shares compounds with CHOP inh | CHO-CHOP promoter luciferase reporter, tunicamycin-induced, luminescence | 2,100 compounds, 45% hits | inhibition, % at 10 µM;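 active = mean of three repeat readings of reporter signal inhibition above a set limit, cut at about 70% in these data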
Numbers stand for hits; – = inactive; · = no result given; ! = a repeat was not active.

SMILES	CHOP inh	CF NFkB block	MITF TRPM1 inh	KKLEB cytotox	HIF-2a inh	Peg3 prom inh	CHOP confirm
FC(F)(F)c1cccc(Cn2c3[n+](c4ccc(C(F)(F)F)cc42)CCCCC3)c1	–	–	–	–	–	–	·
COc1ccccc1NCC(=O)N/N=C/c1cccnc1	–	–	–	–	–	–	·
Cc1cc(C)c2nc(-c3ccccn3)cc(C(=O)Nc3cc(C)on3)c2c1	101.1	–	–	–	–	–	98.6
CS(=O)(=O)Nc1cccc(-c2cc(NC=O)c3ncc(-c4ccc(F)c(Cl)c4)n3c2)c1	·	–	·	–	–	–	·
Nc1ncc(-c2ccc(F)cc2)nc1N1CCN(CCO)CC1	·	–	·	–	–	–	·
COc1cc(NS(=O)(=O)c2ccc(NC(=S)NC(=O)c3sc4ccccc4c3Cl)cc2)ncn1	99.5	–	–	–	–	–	–
Cc1cc(C(=O)NNC(=O)c2ccc(NC(=O)CC#N)cc2)c(C)o1	·	–	–	–	–	–	·
S=c1ncc2[nH]c(=S)[nH]c2[nH]1	·	–	–	–	–	–	·
Cc1nn2c(N)c(C#N)cnc2c1-c1ccc(Cl)cc1	97.8	–	–	–	–	–	–
O=C(Oc1ccc(O)cc1)C12CC3CC(CC(C3)C1)C2	106	–	–	–	–	–	116
COC(=O)c1sccc1NC(=O)CC1C(=O)NCCN1C(=O)Nc1cc(Cl)ccc1OC (configuration not stated)	–	–	·	–	–	–	·
COc1cc(OC)cc(-c2noc([C@@H]3O[C@H](CO)[C@@H](O)[C@H]3O)n2)c1	·	–	·	–	–	–	·
O=C(CSc1nnc(SCc2cccc3ccccc23)s1)N=Nc1c(O)[nH]c2ccccc12	96.6	·	·	·	·	·	–
COCc1nnc(NC(=O)C2CC(=O)N(c3ccc(C)c(Cl)c3)C2)s1 (configuration not stated)	·	–	–	–	–	–	·
Cn1nnnc1SCC(=O)Nc1cc(S(=O)(=O)N2CCCCC2)ccc1Cl	·	–	–	–	–	–	·
CC(C)(C)c1ccc(OCCNC(=S)Nc2ccccc2)cc1	104.1	–	–	–	–	–	72.5
Cc1ccc(N(CC(=O)NCc2ccc(Cl)cc2)S(C)(=O)=O)cc1	·	–	–	–	–	–	·
CCC1(C)Cc2c(sc3nnn(CC(=O)Nc4ccc(C)cc4)c(=O)c23)CO1 (configuration not stated)	–	–	–	–	–	–	·
CCOc1ccc(CCNC(=O)c2cc(-c3ccccc3)c(N3CCOCC3)s2)cc1OCC	·	–	–	–	–	–	·
O=C(Nc1nnc(-c2ccccc2Cl)o1)c1nc2ccccc2s1	99	–	–	–	–	–	–
Cc1ccc2nc(NC(=O)C3CCN(S(=O)(=O)c4cc([N+](=O)[O-])ccc4Cl)CC3)sc2c1	97	–	–	–	–	–	89
O=C(CN1C(=O)NC2(CCc3ccccc32)C1=O)Nc1ccc(Cl)cc1F (configuration not stated)	·	–	·	–	–	–	·
Cn1c(=O)n(CCOc2ccc(Cl)cc2Cl)c2ccccc21	98	–	–	–	–	–	71
COCCn1c(=NC(=O)c2cc3ccccc3oc2=O)sc2cc(S(N)(=O)=O)ccc21	101	–	–	–	–	–	–
Cc1ccc(C2CC2c2n[nH]c(=S)n2-c2ccc(C)cc2)cc1 (configuration not stated)	100.4	–	–	–	–	–	–
SMILES	CHOP inh	CF NFkB block	MITF TRPM1 inh	KKLEB cytotox	HIF-2a inh	Peg3 prom inh	CHOP confirm
CC(=O)NC(c1ccc([N+](=O)[O-])cc1)c1c(O)ccc2ccccc12 (configuration not stated)	–	–	–	–	–	–	·
CCN1/C(=C/C=C/C=C/c2sc3ccccc3[n+]2CC)Sc2ccccc21	104.3	·	·	·	·	·	119.4
CC(C)Cn1c(=O)c2ccccc2n2c(SCC(=O)N3c4ccccc4CC3C)nnc12 (configuration not stated)	98	–	–	–	–	–	85
O=C(Nc1ccc(-c2csc(Nc3ccc(Cl)cc3)n2)cc1)c1cccc(C(F)(F)F)c1	–	·	·	·	·	·	·
Cc1nn(Cc2ccccc2)c(C)c1NC(=O)CSc1nc(C2CC2)nc2c1cnn2-c1ccccc1	–	–	–	–	–	–	·
N#CCCn1cc(/C=N/NC(N)=S)c(-c2ccc(-c3ccccc3)cc2)n1	–	–	–	–	–	–	·
COc1ccc2cc(C(=O)N/N=C/c3sc4ccccc4c3O)ccc2c1	97	–	–	–	–	–	–
Cn1cnnc1Sc1ccc(C(=O)OCC(=O)Nc2ccccc2)cc1[N+](=O)[O-]	–	–	–	–	–	–	·
COc1ccc2c(c1)c1ncn(CCN3CCCC3)c(=O)c1n2C	101	–	–	–	–	–	–
CCOc1ccc(/C=N/NC(=O)c2cc(-c3ccco3)nc3ccccc23)cc1	104.3	–	–	–	–	–	94.6
COc1ccc(C(=O)N/N=C/c2sc3ccccc3c2O)cc1	–	–	–	–	–	–	·
CN(C)CCCn1c(SCC(=O)Nc2nc(-c3cccc(Br)c3)cs2)nc2ccccc2c1=O	106	–	63	–	–	104	105
NNC(=O)c1c[nH]c2ccc(OCc3ccccc3)cc12	·	–	–	–	–	–	·
CC1=NOC(=O)/C1=C\c1ccc(-c2cccc(Cl)c2)o1	102	93	76	–	83	105	–
CC(C)C[C@H](N)c1nnc(S(=O)(=O)Cc2ccc(F)cc2)o1	103.0	89.9	–	–	–	114.3	–
Cc1cccc(Nc2nc(N)c([N+](=O)[O-])c(NCc3ccccc3)n2)c1	101.9	–	–	–	–	–	–
COC(=O)[C@H](CC(C)C)NC(=O)CC[C@H]1O[C@@H](n2ccc(=O)[nH]c2=O)[C@H](O)[C@@H]1O	·	–	·	–	–	–	·
O=C(Nc1ccccc1O)c1c(O)c2c([nH]c1=O)CCCC2	103.2	–	–	–	–	–	126.0
CCOC(=O)c1c(C(C)(C)C)oc2ccc(O)cc12	103.9	–	–	–	–	–	106.4
CCCCCC1CC(CC(=O)Nc2ccc([N+](=O)[O-])cc2)C(=O)O1 (configuration not stated)	101	–	–	–	–	–	104
CCCCCc1cc(=O)oc2c(C(CCN3CCCCC3)c3cc(OC)c(OC)c(OC)c3)c(OC)cc(OC)c12 (configuration not stated)	104.7	–	88.8	–	–	90.5	–
COc1ccc(-c2cnc(OC(C)(C)C)nc2OC(C)(C)C)cc1OC	105.8	–	–	–	–	–	88.7
O=C(O)CSc1c(-c2ccccc2)c2cc(Cl)ccc2[nH]c1=O	–	–	–	–	–	–	·

High-throughput results from PubChem BioAssay.
